Results from PubChem BioAssay (Tox21).
Records with an inconclusive call do not appear. Entries that show only a call come without a potency. The source made the active and inactive calls. Calls come from the whole dose curve; as a rule, active = well fitted activation curve with a large enough effect in the signal ratio in the repeat runs (not every such curve was filed as active); inconclusive = weak or mixed curves, or effect the other way; inactive = no such curve, though single readings can be large or run the other way; the % refers to the signal ratio.

Biological target: Glucocorticoid receptor (Homo sapiens) (UniProt P04150)
Assay: qHTS assay to identify small molecule agonists of the glucocorticoid receptor (GR) signaling pathway (AID 720691)
Conditions: GR-bla HeLa, beta-lactamase reporter ratio, 18 h; series mostly up to 62.4 µM
From the text: U.S. Tox21 Program National Center for Advancing Translational Sciences [NCATS] NIH Chemical Genomics Center [NCGC] U.S. Environmental Protection Agency [EPA] National Institutes of Environmental Health Sciences [NIEHS] National Toxicology Program [NTP] U.S. Food and Drug Administration [FDA] Tox21 Assay Overview: The Glucocorticoid receptor (GR) is one of the members of the nuclear receptor family of ligand-dependent transcription factors. GR plays a critical role in carbohydrate, protein and lipid metabolisms and programmed cell death. CellSensor GR-bla HeLa cell line (Invitrogen) contains a beta-lactamase reporter gene under the control of the glucocorticoid response element stably integrated into HeLa cells, a cervical cancer cell line that expresses glucocorticoid receptor. The activation of the reporter gene under culture conditions can be detected by fluorescence intensity. This cell line has been used to screen the Tox21 10K compound library and to identify the compounds that activate the GR signaling.
Tox21 Assay Protocol Summary: The GR-bla HeLa cells were dispensed at 1500 cells/6 ul/well in 1536-well black wall/clear bottom plates using a Multidrop Combi (ThermoFisher Scientific, Waltham, MA) dispenser. After the assay plates were incubated at a 37 C/5% CO2 incubator for 4 hours, 23 nL of compounds dissolved in DMSO, positive controls or DMSO only was transferred to the assay plate by a pintool station (Kalypsys, San Diego, CA). The plates were incubated at 37 C for 18 hours. After 1 uL of LiveBLAzerTM B/G FRET substrate was added using a Flying Reagent Dispenser (Aurora Discovery, San Diego, CA), the plates were incubated at room temperature for 2 hours, and fluorescence intensity was measured by an Envision plate reader (PerkinElmer, Shelton, CT).

Sequence of Glucocorticoid receptor (Homo sapiens) (P04150 whole entry, looked up): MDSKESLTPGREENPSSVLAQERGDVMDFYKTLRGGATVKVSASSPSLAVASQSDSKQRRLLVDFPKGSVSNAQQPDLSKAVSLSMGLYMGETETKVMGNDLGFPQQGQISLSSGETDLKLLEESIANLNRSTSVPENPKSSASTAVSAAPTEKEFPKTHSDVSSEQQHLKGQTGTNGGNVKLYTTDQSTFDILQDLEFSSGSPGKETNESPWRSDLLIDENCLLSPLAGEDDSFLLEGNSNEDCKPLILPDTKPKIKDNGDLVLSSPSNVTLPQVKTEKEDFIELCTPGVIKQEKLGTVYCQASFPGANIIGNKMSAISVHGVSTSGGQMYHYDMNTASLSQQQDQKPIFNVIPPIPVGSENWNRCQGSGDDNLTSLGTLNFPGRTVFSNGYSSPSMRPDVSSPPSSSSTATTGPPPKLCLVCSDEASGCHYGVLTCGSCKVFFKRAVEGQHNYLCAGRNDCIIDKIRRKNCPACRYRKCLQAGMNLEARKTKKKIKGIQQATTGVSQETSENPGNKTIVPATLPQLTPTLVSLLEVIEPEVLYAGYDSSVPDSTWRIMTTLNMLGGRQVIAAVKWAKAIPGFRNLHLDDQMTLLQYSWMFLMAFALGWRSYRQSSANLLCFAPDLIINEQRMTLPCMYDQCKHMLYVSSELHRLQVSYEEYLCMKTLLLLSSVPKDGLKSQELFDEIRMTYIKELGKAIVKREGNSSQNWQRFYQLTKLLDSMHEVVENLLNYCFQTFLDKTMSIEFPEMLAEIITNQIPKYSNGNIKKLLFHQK

Structure (SMILES)	Potency
Cc1nnc2n1-c1ccc(Cl)cc1C(c1ccccc1Cl)=NC2	inactive
CCC1(c2ccccc2)C(=O)NC(=O)N(C(=O)c2ccccc2)C1=O (stereo not given)	inactive
NC(=O)CN1CC(O)CC1=O (stereo not given)	inactive
CCOC(=O)C1(c2ccccc2)CCCN(C)CC1 (stereo not given)	inactive
COC(COC(N)=O)C1=C(N2CC2)C(=O)C(C)=C(N2CC2)C1=O (stereo not given)	inactive
C[N+]1([O-])[C@@H]2CC(OC(=O)[C@H](CO)c3ccccc3)C[C@H]1[C@@H]1O[C@@H]12 (stereo not given in full)	inactive
CN(C)CCCCCCN(C)C	inactive
C[C@]12CC[C@H](O)C[C@H]1CC[C@@H]1[C@@H]2CC[C@]2(C)[C@@H](c3ccc(=O)oc3)C[C@H]3O[C@]132	inactive
C/C(=C\c1csc(C)n1)[C@@H]1C[C@@H]2O[C@]2(C)CCC[C@H](C)[C@H](O)[C@@H](C)C(=O)C(C)(C)[C@@H](O)CC(=O)O1	inactive
O=S(=O)(O)c1cc(O)ccc1O	inactive
CC(=O)OC1CN2CCC1CC2 (stereo not given)	inactive
C[C@]12CCC(=O)C=C1C=C[C@@H]1[C@@H]2CC[C@@]2(C)[C@H]1CC[C@@]2(O)CCC(=O)O	inactive
O=[N+]([O-])c1cc(I)c(O)c(I)c1	inactive
CCc1cc(OC)c(C[C@@H](C)N)cc1OC	inactive
[S]=[Sb](=[S])[S][Sb](=[S])=[S]	inactive
CCCC(C)(COC(N)=O)COC(=O)NC1CC1 (stereo not given)	inactive
F/C(COc1ccc2c(c1)[nH]c1ccccc12)=C1/CN2CCC1CC2	inactive
Cc1nnc2n1-c1sc(Br)cc1C(c1ccccc1Cl)=NC2	inactive
CCCN1CCC[C@H](c2cccc(O)c2)C1	inactive
CCOc1ccc2c3c1O[C@H]1[C@@H](O)C=C[C@H]4[C@@H](C2)N(C)CC[C@@]341	inactive

Structure (SMILES)	Potency
CC(=O)O[C@H]1C[C@H](O[C@H]2[C@@H](O)C[C@H](O[C@H]3[C@@H](O)C[C@H](OC4CC[C@@]5(C)[C@H](CC[C@@H]6[C@@H]5CC[C@]5(C)[C@@H](C7=CC(=O)OC7)CC[C@]65O)C4)O[C@@H]3C)O[C@@H]2C)O[C@H](C)[C@H]1O[C@@H]1O[C@H](CO)[C@@H](O)[C@H](O)[C@H]1O (stereo not given in full)	inactive
C[N+]1(C)CCCCC1COC(=O)C(O)(c1ccccc1)c1ccccc1 (stereo not given)	inactive
C[C@]12CC[C@@H]3c4ccc(OC(=O)N(CCCl)CCCl)cc4CC[C@H]3[C@@H]1CC[C@@H]2OP(=O)(O)O	inactive
O=P1(N(CCCl)CCCl)NC(OO)CCO1 (stereo not given)	inactive
C[C@@H](CO)NC(=O)[C@@H]1C=C2c3cccc4[nH]cc(c34)C[C@H]2N(C)C1	inactive
CC(=O)O[C@H]1C[C@H](O[C@H]2[C@@H](O)C[C@H](O[C@H]3[C@@H](O)C[C@H](O[C@H]4CC[C@@]5(C)[C@H](CC[C@@H]6[C@@H]5C[C@@H](O)[C@]5(C)[C@@H](C7=CC(=O)OC7)CC[C@]65O)C4)O[C@@H]3C)O[C@@H]2C)O[C@H](C)[C@H]1O[C@@H]1O[C@H](CO)[C@@H](O)[C@H](O)[C@H]1O	inactive
NCC(O)c1cccc(O)c1 (stereo not given)	inactive
C[C@]12CCC(=O)C[C@@H]1CC[C@@H]1[C@@H]2CC[C@@]2(C)[C@H]1CC[C@]2(C)O	inactive
c1cc2c(c(NC3=NCCN3)c1)CCCC2	inactive
C[C@@H]([C@H](O)c1ccccc1)N(C)C	inactive
O[C@H]1[C@H]2[C@H](O)CCCN2C[C@H]1O	inactive
CC(C)(O)[C@@H]1[C@H]2OC(=O)[C@@H]1[C@]1(O)C[C@H]3O[C@]34C(=O)O[C@H]2[C@]14C	inactive
O=C1C=C2C=C[C@@H]3C[C@@]2(O1)[C@H]1CCCCN31	inactive
OC(c1ccccc1)(c1ccccc1)C1CN2CCC1CC2 (stereo not given)	inactive
CN[C@@]1(c2ccccc2Cl)CCCCC1=O	inactive
CO/C=C(/C(=O)OC)c1ccccc1Oc1cc(Oc2ccccc2C#N)ncn1	inactive
Cc1cc(C)cc(C(=O)OC2C[C@H]3CC[C@@H](C2)N3C)c1 (stereo not given in full)	inactive
C=C[C@H]1CN2CC[C@H]1C[C@H]2[C@H](OC(=O)OCC)c1ccnc2ccc(OC)cc12	inactive
CCON=O	inactive
Cc1nnc2n1-c1ccc(Cl)cc1C(c1ccccc1)=NC2	inactive
